Measurements published in ChEMBL document CHEMBL3988442, “University of Dundee, Small-Polar-MMV Screening Library” (2021).

Columns and labels:
[1] = molecular target: T1, Aspartate--tRNA(Asp/Asn) ligase (Mycobacterium tuberculosis (strain ATCC 25618 / H37Rv)) (UniProt P9WFW3); assay: Assay for Asp RNA synthetase-1 from Mycobacterium tuberculosis; assay type: functional; parameters: scale not given: direction of the effect not stated beside the values; settings: 30 µM; further: in the data most compounds retested in dose-response had high values
T1 sequence (whole entry): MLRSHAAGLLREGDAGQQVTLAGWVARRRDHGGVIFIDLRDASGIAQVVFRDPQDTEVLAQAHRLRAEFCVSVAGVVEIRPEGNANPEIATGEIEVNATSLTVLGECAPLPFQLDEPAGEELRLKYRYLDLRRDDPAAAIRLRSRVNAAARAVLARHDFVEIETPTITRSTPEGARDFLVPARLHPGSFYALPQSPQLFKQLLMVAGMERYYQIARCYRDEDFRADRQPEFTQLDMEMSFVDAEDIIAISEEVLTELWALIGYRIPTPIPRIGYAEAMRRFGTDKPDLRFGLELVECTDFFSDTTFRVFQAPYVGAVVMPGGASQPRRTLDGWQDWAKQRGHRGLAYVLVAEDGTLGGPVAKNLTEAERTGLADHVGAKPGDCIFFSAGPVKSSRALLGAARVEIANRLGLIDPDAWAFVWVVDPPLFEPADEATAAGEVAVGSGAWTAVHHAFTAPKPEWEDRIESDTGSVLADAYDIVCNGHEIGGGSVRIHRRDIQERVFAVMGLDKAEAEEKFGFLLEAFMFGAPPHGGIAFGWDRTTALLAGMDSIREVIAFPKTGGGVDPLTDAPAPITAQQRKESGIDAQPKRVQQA

[2] = molecular target: Shiga toxin 2 (Escherichia coli O157:H7) (UniProt P09385+P09386); assay: E. coli 0.157:H7 Shiga Toxin SOP - stx2 screening assay; assay type: functional; parameters: scale not given: direction of the effect not stated beside the values; settings: 30 µM

SMILES | Percent Effect [1] [%] | Percent Effect [2] [%]
Cc1noc(C(C)C)c1C(=O)NCc1cccc(N(C)C)c1 | -3.25 | 13.2
Cn1c(Cn2cccn2)nnc1C1CCCN(c2ccncc2)C1 (stereo unspecified) | 1.37 | -3.13
Cc1nc(CN2CCC3(CC2)NC(=O)CC3c2ccccc2)cs1 (stereo unspecified) | -5.35 | 7.78
Cc1cc(CNc2ccc(C(=O)N3CCCC(C)C3)cc2C)no1 (stereo unspecified) | -2.25 | 11.6
CCCc1n[nH]c(C2CN(C(=O)C3=COCCC3)CCO2)n1 (stereo unspecified) | -5.39 | 19
NC(=O)c1ccc(N2CCCCC2)c(NC(=O)c2cncc(Br)c2)c1 | 13.7 | -52.6
CC(C)CCC(=O)NC(C)c1nnc2n1CCCCC2 (stereo unspecified) | 1.76 | -17.4
Cc1cn2c(n1)CCC(NC(=O)c1ccc(CS(C)(=O)=O)cc1)C2 (stereo unspecified) | -0.233 | -16.5
Cc1ccccc1CN1CCC2(COCc3cnc(N(C)C)nc32)C1 (stereo unspecified) | -3.4 | -15.8
O=C(Nc1ccccc1)C1=CC2(CCNCC2)c2ccccc21 | 1.3 | -14.6
CN(C)CC1CN(Cc2ccsc2)Cc2nccn2C1 (stereo unspecified) | 4.71 | -1.56
COc1ccc(NC(=O)N2CCN(c3ncccn3)CC2)cn1 | -4.63 | -16.1
CCc1cnc2c(c1Nc1ccncc1)c(=O)n(C)c(=O)n2C | 0.918 | -8.05
Cc1nc(C)n(CC2CCCN2Cc2nc3ccccc3n2C)n1 (stereo unspecified) | -7.69 | 5.05
CCc1ccc(C(=O)N2CCCC(n3cncn3)C2)o1 (stereo unspecified) | 1.95 | -18.7
Cc1ccc(C)c(OCCN2CCC(N3CCNC3=O)CC2)c1 | 0.583 | -1.43
Cc1nn(C)c(Cl)c1CNCc1ccc(OCC(N)=O)cc1 | -2.25 | -17.5
CCC(CC)C(O)CNC(=O)Nc1cc(C)nn1C (stereo unspecified) | -1.77 | -3.6
O=S(=O)(C1CC1)N1CCC2(COCc3cnc(N4CCOCC4)nc32)C1 (stereo unspecified) | -2.06 | -56.7
COc1ccc(CC(=O)NC2(C)CCS(=O)(=O)C2)cc1F (stereo unspecified) | 4.95 | -19.1
CC1CCN(c2ncc3c(n2)CN(c2ccc4c(c2)OCO4)C3=O)CC1 | 10.8 | -21.4
Cc1nc(NC(=O)CNC(=O)c2c(F)cccc2Cl)n[nH]1 | 6.53 | 3.62
CC(C)CC1SCC(=O)Nc2c1cnn2-c1ccc(F)cc1 (stereo unspecified) | -3.46 | 0.343
O=C(NCCNc1ncccn1)c1ccc(-c2ccco2)[nH]c1=O | 6.93 | 10.7
C=Cn1ncc(CN2C[C@@H]3CCCN3C[C@@H]2Cc2ccccc2)c1C | -6.18 | 2.92
COCCN1CCC(CN(CC2CCCO2)C(=O)COC)CC1 (stereo unspecified) | -4.26 | -0.207

SMILES | Percent Effect [1] [%] | Percent Effect [2] [%]
Cc1cc(CNCc2c(C)nn(C)c2N2CCOCC2)no1 | -2.57 | 16.5
COCC(NC(=O)c1cnn(C)c1)c1cccc(C(F)(F)F)c1 (stereo unspecified) | -1.9 | -12.8
COc1ccc(CN2CCC3(CC2)NC(=O)CC3c2ccncc2)cc1 (stereo unspecified) | 5.29 | 9.6
Cc1noc2nc(C3CCN(Cc4cccnc4)CC3)cc(C(F)F)c12 | 1.32 | -52.2
Cc1nc(C)n(CC2CCCN(Cc3nc(C4CC4)no3)C2)n1 (stereo unspecified) | 4.92 | 7.13
Cc1ccnc(OCC(=O)N2CCC(C(N)=O)CC2)n1 | -6.44 | 1.84
Oc1nc(N2CCOCC2)nc2c1CCN(Cc1cccnc1)CC2 | 0.849 | -13.5
COc1ccccc1C(=O)NC(CC(=O)O)c1cccs1 (stereo unspecified) | 5.75 | -32.6
Cc1cc(CC(=O)N(CC2CN(C)CCO2)c2nccs2)no1 (stereo unspecified) | -0.67 | -18.7
Cc1ccccc1CS(=O)(=O)CC(=O)NC1CCCCNC1=O (stereo unspecified) | -3.58 | -14.7
NC(=O)C1(CCCc2cccnc2)CCCN(c2ncccn2)C1 (stereo unspecified) | -0.456 | -4.97
COCC1CN(Cc2ccsc2)Cc2nn(C)cc21 (stereo unspecified) | 15.7 | -13.1
Cc1ccc(CC(=O)N2CCOC(c3nc(C)n[nH]3)C2)cn1 (stereo unspecified) | 1.92 | 0.301
CCn1nc(C)c2ncnc(NCCCN3CCOCC3)c21 | -3.37 | -33.6
Oc1cc(CCC2CCCCN2)cc(-c2ccncc2)c1 (stereo unspecified) | 2.44 | -42.2
COc1cc(CCC(=O)NC2CC2)ccc1OCC(F)(F)F | 1.01 | 30.2
Cn1ncc2c1CCCC2NCc1cc(Br)cs1 (stereo unspecified) | -1.12 | 7.1
Cc1cnn(CCC(=O)N2CCC(Nc3cccnn3)CC2)c1 | 1.38 | 16.1
CCn1ccnc1CN1CCC(N(C)Cc2ncc(C)o2)C1 (stereo unspecified) | -4.45 | -39.6
CN(C)c1cc(C(=O)NCCc2nnc(-c3ccco3)[nH]2)ccn1 | -1.56 | -46.4
COCCNC(=O)c1cc2c(s1)CCN2C(=O)c1ccccc1 | 0.0582 | -56.3
CS(=O)(=O)NCCCN1CCCC1c1ccccc1 (stereo unspecified) | 2.4 | 10
CC(C)c1ncc2c(n1)CN(Cc1nc(-c3ccoc3)no1)CC2 | 3.7 | -1.63
N#Cc1ncn(CCC(=O)Nc2ccc(Cl)cc2F)n1 | 10.4 | -41
CCC(=O)N1CCC(c2nnc(Cn3cccn3)n2C2CC2)CC1 | -6.07 | -3.53
Cc1ccoc1C(=O)N1CCO[C@H]2[C@H](OCCN(C)C)CC[C@@H]21 | -1.25 | -12.2

SMILES | Percent Effect [1] [%] | Percent Effect [2] [%]
Cc1ccc(NC(=O)Cn2cc(I)cn2)cc1 | 1.25 | -45.6
CN(C)c1ncc(CN2CCC(c3nnsc3S(C)(=O)=O)CC2)cn1 | -3.26 | 1.96
CCC1CN(C(=O)c2ccc(=O)[nH]c2)CCC(=O)N1Cc1ccccc1 (stereo unspecified) | -4.62 | 5.03
Cc1nc(N2CCCC2)nc2c1CN(C(C)C)CC2 | 1.86 | -13.3
CCC(C)CNc1ccc2oc(COC)nc2c1 (stereo unspecified) | 65.3 | -59.7
O=C(Cn1cc(I)cn1)N1CCc2ccccc2C1 | 2.67 | -31
Cc1cnc(C(=O)N2CCCCC2c2[nH]ncc2S(C)(=O)=O)cn1 (stereo unspecified) | 2.63 | -5.44
COCCn1cc2c(n1)C(CNCc1ccc(F)cc1)OCC2 (stereo unspecified) | 1.2 | -6.53
OC[C@H]1CC[C@]2(CC1)CN(Cc1ccccc1F)Cc1ccccc1O2 | -2.81 | 20.1
O=C1CCCN1Cc1ncn2c1CN(C(=O)c1cccc(F)c1)CCC2 | -3.2 | 3.75
CN(CCO)C[C@@H]1CN(C(=O)c2c(F)cccc2Cl)C[C@@H]1CO | 2.26 | -49
CC(C)NC(=O)C1CN(C(=O)c2ccco2)CC12CCOCC2 (stereo unspecified) | 9.32 | 1.11
CC(C)=CCN1CCOC(Cn2nc(C)cc2C)C1 (stereo unspecified) | -3.08 | 24.4
Cc1cc(C[C@@H]2COC[C@H]2NCc2ccc(Br)s2)on1 | -1.77 | 4.69
O=C(Cn1cc(I)cn1)N1CCCC1 | -4.62 | -0.574
Cc1noc([C@H]2CC[C@@H]3[C@@H](CCN3S(C)(=O)=O)O2)n1 | 2.38 | -3.33
CCNC(=O)N1CCC2(C1)c1ccccc1S(=O)(=O)N2CCC(C)C (stereo unspecified) | -0.553 | -1.22
CN(Cc1nnc(-c2ccco2)o1)CC1CCCN1c1cccnn1 (stereo unspecified) | 7.29 | 11.7
CCN1CCC(c2nc3ccc(NC(C)C)cn3n2)CC1 | 2.52 | 4.27
Cc1scc(C(=O)N2CCC3(CC(=O)NC3=O)C2)c1-c1ccccc1 (stereo unspecified) | 0.19 | 8.3
CN(Cc1ccco1)[C@@H]1CN(C(=O)c2ccnnc2)C[C@@H]2CCCO[C@@H]21 | -5.22 | -5.91
O=C(NCc1ccccc1F)N1CCC(C2OCCO2)CC1 | -2.61 | -12.8
CCn1ccnc1CN(C)C1CCCN(CCc2ccccc2)C1 (stereo unspecified) | -0.476 | -36
O=C(Cn1ccc2sccc2c1=O)NCc1ccc2c(c1)OCO2 | 0.0437 | -8.21
CCc1c(C)nc2n(c1=O)CC(C(=O)Nc1nccs1)CS2 (stereo unspecified) | -3.8 | -29.4
Cc1cnc(N2CCn3cc(CNC(=O)CC4CC4)nc3C2)nc1 | 2.93 | -22.4

SMILES | Percent Effect [1] [%] | Percent Effect [2] [%]
COc1ccc(CNC(=O)C2(C#N)CCCC2)cc1 | 2.12 | 8.48
Cn1nc(C2CCCN(Cc3ccsc3)C2)c2nccnc21 (stereo unspecified) | -2.96 | -14.3
COCCCN1CC2(CCCCN2C(=O)c2ccsc2)CC1=O (stereo unspecified) | -3.53 | -5.69
CC1CCN(CCNC(=O)c2ccccc2N2CCOCC2)CC1 | 2.6 | -16.9
COc1cc(N2C[C@@H]3COC[C@]3(COc3ccc(C#N)cn3)C2)ncn1 | -1.45 | 11.9
Cc1ccc(S(=O)(=O)N2CCc3nc(C4CCNCC4)ncc3C2)cc1 | -1.21 | 8.71
Cc1cc(C)c(CNC(=O)NCc2ccc3c(c2)CCC3)c(=O)[nH]1 | -4.97 | 32.4
Cc1cnc2n(c1=O)CC(C(=O)Nc1ccccc1Cl)CS2 (stereo unspecified) | -5.41 | -4.63
CCCNC(=O)CNC(=O)CCc1ccccc1Br | -2.76 | -0.75
CCOC(=O)c1c(NC(=O)CN2CCN(C(C)=O)CC2)sc2c1CCC2 | -3.95 | 16.4
CCN1CCC2(CCC(=O)N2Cc2cccc(C)n2)CC1 | -3.94 | 1.16
CN1CCN(CCO)C(=O)C12CCN(Cc1ccsc1)CC2 | -3.89 | -1.74
CCC(=O)N1CCCC1c1nccnc1Nc1nc(C)cc(C)n1 (stereo unspecified) | 4.25 | -28.8
COc1ccc(CNCC2CCN(CC(C)O)CC2)c2ccccc12 (stereo unspecified) | -5.41 | -33.8
CN1CCN(C(=O)Cc2cccc(F)c2)Cc2cccnc21 | -2.05 | -29.8
O=C(NCCc1c[nH]cn1)c1ccc2c(c1)C(=O)N(C1CC1)C2=O | -1.45 | -47.1
Cc1nc(C2CCCN2CCCNS(C)(=O)=O)no1 (stereo unspecified) | -0.167 | 23.5
Cc1cc(CN2CCCC(C)(CO)C2)ccc1F (stereo unspecified) | -3.62 | 14.3
Cc1nc2ccccn2c1CN(Cc1cccnc1)CC1CCCO1 (stereo unspecified) | 8.51 | -8.1
Cc1cnn(CC2CCCN2C(=O)c2ccc3nnc(C)n3c2)c1 (stereo unspecified) | 0.189 | -37.5
O=C(NCC1CC1)C1CN(C(=O)c2cccc(Cl)c2)CC12CCOCC2 (stereo unspecified) | 11.9 | -14.2
CN(Cc1cccnc1)C1CC2(CCN(c3ccccn3)CC2)C1 | 2.16 | -47.1
COCCN1CC[C@]2(CN(C(=O)c3cccs3)C[C@H]2C)C1=O | 1.59 | -8.13
COc1cccc(OCC2CCCN(C(C)=O)C2)c1 (stereo unspecified) | 3.99 | -11
CS(=O)(=O)N1CC[C@H]2[C@H](C[C@@H](Cn3cncn3)N2CC2CC2)C1 | 10.1 | -8.81
